# Source: PubChem BioAssay
# Sampled rows, rich in hits. Any-hit rate of the full collection: about 7.2%.
# PK Bst – alters activity of Bacillus stearothermophilus pyruvate kinase; purified pyruvate kinase, luminescence ATP production; ribose 5-phosphate activator present at AC10; Potency, µM; actives 1.2% (n = 51,000); in the data active = potency below about 11 µM; inconclusive = mostly about 12 µM to 25 µM;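 the screen sought inhibitors and activators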;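 also: scaled between full activation by ribose 5 phosphate and full inhibition by luteolin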
# Luciferase inh – blocks Photinus pyralis firefly luciferase activity | P08659 | purified firefly luciferase, luminescence, 8 min | AID 411 | actives 2.2% (n = 72,000) | Potency, µM (doses to about 57.1 µM), without a hit: at the highest dose activity change, negative = inhibition, actives largely listed as inhibitors; also: % is scaled to controls: 0 for no effect and ±100 for the full control effect; nearly all actives have a fitted effect of over 40% in size
# Target sequence (P08659 whole entry, looked up): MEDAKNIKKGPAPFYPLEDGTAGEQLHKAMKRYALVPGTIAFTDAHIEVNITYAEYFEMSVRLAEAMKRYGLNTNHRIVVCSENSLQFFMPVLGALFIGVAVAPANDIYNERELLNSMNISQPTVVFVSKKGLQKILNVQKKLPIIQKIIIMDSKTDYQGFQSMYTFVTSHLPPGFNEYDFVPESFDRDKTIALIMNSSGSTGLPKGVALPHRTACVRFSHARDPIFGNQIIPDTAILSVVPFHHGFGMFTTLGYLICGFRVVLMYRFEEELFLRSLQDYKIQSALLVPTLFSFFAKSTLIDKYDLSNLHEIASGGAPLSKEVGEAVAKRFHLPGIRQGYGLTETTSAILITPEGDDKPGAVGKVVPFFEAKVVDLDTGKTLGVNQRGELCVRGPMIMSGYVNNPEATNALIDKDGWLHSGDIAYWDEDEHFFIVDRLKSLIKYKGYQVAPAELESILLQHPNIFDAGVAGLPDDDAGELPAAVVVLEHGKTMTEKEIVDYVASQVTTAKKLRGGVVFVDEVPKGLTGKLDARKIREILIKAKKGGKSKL
#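 Inhibition of light generation by firefly luciferase from ATP and luciferin was profiled with concentration-response curves per sample, ATP held at 10 uM within the enzyme's linear range. Plates were read by luminescence after an 8-minute ambient incubation.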
# TSHR ag – activates the human thyroid stimulating hormone receptor; HEK293-CNG-TSHR cells (CNG channel as cAMP sensor), membrane potential dye, cAMP; Potency, µM (titrated, usually from 57.1 µM), for the others: at the highest dose activation, usual class: activators; actives 0.48% (n = 73,000); AID 926; active = well fitted activation curve with a large enough effect in the main read-out, with a control signal flat, not every such curve was filed as active; inconclusive = small, poorly fitted or top-dose-only effect, or a change in a side signal; inactive = no such curve, though single readings can be large or run the other way; % of control where 0% means no effect;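 also: the control signal comes from parental cells without the receptor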
#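 HEK 293 cells stably expressing TSHR and a modified CNG channel, with CNG-only parental cells as counterscreen, were preloaded 60 min at room temperature with membrane potential dye containing 100 uM RO 20-1724. Compound exposure was 30 min, and depolarization was read as fluorescence at 590 nm.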
# Tau fil binding – tau filament binding; recombinant tau filaments, thioflavin S fluorescence, 15 h; filaments grown with octadecylsulfate alongside compound; Potency, µM (top dose mostly 57.1 µM), without a hit: at the top dose activity change, negative = inhibition; actives 2% (n = 71,000);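 also: % is scaled to controls: 0 for no effect and ±100 for the full control effect; actives lower thioflavin S fluorescence by blocking filaments or displacing dye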
#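 Quantitative HTS: thioflavine S signal from ODS-induced tau filaments, excited at 450 nm, emission 510 nm. Conditions: 1 uM tau, 30 uM ODS, 15 h at 37 C, pH 7.4.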
# HEK293 cAMP ctrl – counter-screen for TSHR agonists: cAMP increase in parental HEK293; Potency, µM (top dose mostly 57.1 µM), for inactives: top-dose activation, hits mostly activators; parental HEK293 CNG cAMP sensor, membrane potential fluorescence; actives 2.5% (n = 73,000); AID 938; also: % of control where 0% means no effect; nearly all actives have a fitted effect of over 55% in size
#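 Counterscreen for endogenous-receptor signalling: CNG-channel HEK 293 cells report cAMP rise by membrane depolarization. After 60 min dye equilibration with 100 uM RO 20-1724, compounds incubated 30 min before bottom-read fluorescence at 590 nm.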
# ERK AVP inh – blocks ERK signaling stimulated by vasopressin; HEK293-V1b, vasopressin-stimulated pERK AlphaScreen; Potency, µM (titrated, usually from 57.5 µM), for the others: at the top dose activity, negative = inhibition, actives largely listed as inhibitors; actives 0.99% (n = 72,000); AID 995; also: % is scaled to controls: 0 for no effect and ±100 for the full control effect; nearly all actives have a fitted effect of over 55% in size
#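 qHTS, compounds titrated on V1b-expressing HEK293 cells. Preincubation 30 min at 37C, vasopressin 25 nM for 5 min, lysis 10 min, bead incubation 5 hr at room temperature.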
# The depositor's hits bear a star; i = inactive; ? = inconclusive; . = no result shown; [ ] = another dose, or the depositor's remark. Unless noted, calls follow the shape of the dose curve; as a rule, active = well fitted curve in the direction sought with a large enough effect; inconclusive = small, poorly fitted or top-dose-only effect, or another doubt; inactive = no such curve, though single readings can be large; an effect the other way counts as inactive or inconclusive. Potency is read from the fitted curve at half-maximal effect.
SMILES,PK Bst,Luciferase inh,TSHR ag,Tau fil binding,HEK293 cAMP ctrl,ERK AVP inh
O=c1c2ccccc2nc(SCc2nnc(-c3ccccc3)o2)n1-c1ccc(F)cc1F,>57,0%,?,22%,?,?
COc1cccc(Cn2c(=O)c(C)nc3cnc(OC)nc32)c1,.,1%[11.4 µM],?,-1%,?,-1%
O=C(CSc1nnc(-c2ccncc2)n1Cc1ccco1)OC1CCCCC1,>57,0%,?,-4%,?,-12%
CC(C)(C)c1csc(NC(=O)c2ccc(Cl)s2)n1,i,16µM*,12%,-21%,14%,-15%
CCOC(=O)Nc1nc(-c2ccccc2)c(C)s1,.,0%[11.4 µM],5%[11.4 µM],11%[11.4 µM],-6%[11.4 µM],1%[11.5 µM]
Fc1ccc(Nc2nc(N3CCOCC3)c3ccccc3n2)cc1,.,-2%,?,59%,?,?
CCCCCCn1cc(C(=O)O)c(=O)c2ccccc21,>11,1%[25.5 µM],.,.,.,.
Cn1nnc(NC(=O)c2ccccc2F)n1,.,-12%,10%,4%,4%,-18%
COc1ccc(-c2ncc3ccccn23)cc1,.,16µM*,-6%,20µM*,-3%,-16%
Cn1c(=O)cnc2cnc(Nc3ccccc3)nc21,.,0%[11.4 µM],?,?,?,?
CCOC(=O)C1=C(C)NC(=O)NC1c1ccc(F)cc1 (stereo not given),>57,2%,6%,1%,9%,-6%
CCOC(=O)c1cc2sccc2n1CC(=O)Nc1ccc(OC)cc1OC,>57,-3%,?,143%,?,14%
O=C(CCCc1ccccc1)N1CCc2ccccc21,.,13µM*,.,-17%[11.4 µM],29%[11.4 µM],34%
Cn1c(C(=O)OCC(=O)NCCc2ccccc2)cc2sccc21,>57,0%,?,33%,?,-9%
Cn1c(-c2ccc(CN3CCCCC3)o2)nc2ccccc21,>11,13µM*,-2%,-17%,22%,-9%
O=C(O)c1ccc(SSc2ccc(C(=O)O)cn2)nc1,.,-7%[11.4 µM],2%[11.4 µM],5%[11.4 µM],0%[11.4 µM],1%[11.5 µM]
CN1CCN(c2ncc3nc(CCc4ccccc4)c(=O)n(C4CC4)c3n2)CC1,.,2%[11.4 µM],-4%,i,-4%,-24%
O=S(=O)(c1ccccc1)N1CCC[C@@]2(CCN(c3ccccc3)C2)C1,.,0%[11.4 µM],?,-3%,?,-13%
O=C(O)/C=C\C(=O)Nc1ccccn1,.,1%[11.4 µM],-5%[11.4 µM],-21%[11.4 µM],17%[11.4 µM],-11%[11.5 µM]
C/C=C/Cn1c(SCc2ccc(Cl)cc2)nc2c1c(=O)[nH]c(=O)n2C,>57,3%,?,19%,25µM*,11%
O=C(Nc1nc2c(s1)C(=O)CCC2)c1ccccc1,.,13µM*,7%,14%,1%,-7%
COc1cccc(-c2cncnc2NCc2ccccc2OC)c1,.,-1%[2.29 µM],?,7%,25µM*,?
O=C(Cn1nnc2c(cnn2-c2ccc(F)cc2)c1=O)OC1CCCCC1,>57,-6%,?,20µM*,?,7%
Cc1noc(COc2ccc(OCc3nc(C)no3)cc2)n1,.,0%,-2%,0.79µM*,3%,-14%
COc1ccc(NC(=O)CN2c3cccc4cccc(c34)S2(=O)=O)cc1,1.4*,0%,0%,-3%,-6%,18%
SMILES,PK Bst,Luciferase inh,TSHR ag,Tau fil binding,HEK293 cAMP ctrl,ERK AVP inh
COc1cc(-c2cc(C(=O)N3CCN(c4ccccn4)CC3)c3ccccc3n2)cc(OC)c1OC,>57,0%,15%[11.4 µM],9%,0%,15%
COc1ccc(OC)c(NC(=O)CN2C(=O)c3ccccc3S2(=O)=O)c1,.,2%,-6%[11.4 µM],38%[11.4 µM],6%[11.4 µM],-10%
O=C(CSCc1ccccc1)N1CCN(c2ccc(F)cc2)CC1,.,-2%,?,-17%[11.4 µM],?,-19%
O=C(CSc1nnc(C2CC2)n1Cc1ccccc1)c1cc2ccccc2o1,>57,1%,?,10µM*,?,-15%
COc1cccc(C(=O)Nc2cccc(SC)c2)c1,.,13µM*,.,-4%,27%,2%
CCc1nc(N2CCC(C)CC2)c2oc3ccccc3c2n1,.,1%,?,23%,16µM*,20%
COc1ccc(CNC(=O)NCc2ccc(OC)c(OC)c2)cc1OC,>57,-3%,5%,-10%,2%,-3%
O=c1cc(CSc2nnc(-c3cccs3)n2Cc2ccccc2)nc2sc3ccccc3n12,>57,-5%,?,49%,10µM*,13%
O=C(Nc1ccc(Nc2ccccc2)cc1)C1CC1,.,-8%,-11%,10µM*,-13%,4%
CN(C)c1ccc(-c2cncnc2NCCc2cnc[nH]2)cc1,.,-1%[2.29 µM],6%,-1%,-7%,-27%
CCn1c(SCC(=O)c2cc(OC)ccc2OC)nnc1-c1ccncc1,>57,0%,?,10%,25µM*,14%
c1ncc(-c2ccc3c(c2)OCO3)c(NCCc2cnc[nH]2)n1,.,1%[2.29 µM],1%,4%,8%,3%
O=C(Nc1ccc2c(c1)OCO2)C1CCCN(c2nc3ccccc3s2)C1 (stereo not given),>57,0%,5%[11.4 µM],13µM*,-4%,29%
O=C(Nc1ccc(Nc2ccc3c(c2)C(=O)c2ccccc2C3=O)c2c1C(=O)c1ccccc1C2=O)c1ccccc1,.,-2%[11.4 µM],-45%[11.4 µM],4µM*,0%[11.4 µM],-9%[11.5 µM]
C/C(=C\C(=O)c1ccc(C)o1)Nc1ccc2c(c1)OCO2,.,-15%,?,13µM*,?,?
CCCCOc1ccc(-c2nnc(N)s2)cc1,i,-15%[25.5 µM],.,.,.,.
